# In PMC7862700, “An all-to-all approach to the identification of sequence-specific readers for epigenetic DNA modifications on cytosine”:
# How the values were obtained:
# Test in all cases: DAPPL (digital affinity profiling via proximity ligation, sequencing); 10 mM Tris-HCl pH 7.5, 50 mM NaCl, 1 mM DTT, 4% glycerol, room temperature, 30 min; GST-TFs on glutathione beads, 16-mer random dsDNA library, 0.1% formaldehyde crosslink after washing; high values mean tight binding
# FLI1 = molecular target: T1, FLI1 (Homo sapiens, UniProt Q01543 1-452); conditions: protein: recombinant; tags: N-terminal GST; dsDNA, one strand shown
# T1 sequence: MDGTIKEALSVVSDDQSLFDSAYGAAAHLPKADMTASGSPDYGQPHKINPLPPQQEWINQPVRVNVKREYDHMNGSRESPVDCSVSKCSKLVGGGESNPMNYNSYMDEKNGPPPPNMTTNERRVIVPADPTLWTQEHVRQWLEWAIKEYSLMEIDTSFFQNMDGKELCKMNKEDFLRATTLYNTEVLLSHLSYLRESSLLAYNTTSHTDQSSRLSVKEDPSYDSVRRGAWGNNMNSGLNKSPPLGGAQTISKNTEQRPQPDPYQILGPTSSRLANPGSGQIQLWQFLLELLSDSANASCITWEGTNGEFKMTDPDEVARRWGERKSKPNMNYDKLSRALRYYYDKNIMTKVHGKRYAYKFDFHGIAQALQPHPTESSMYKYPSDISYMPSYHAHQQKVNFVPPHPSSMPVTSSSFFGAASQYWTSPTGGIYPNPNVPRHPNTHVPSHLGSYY
# Summary of the method: (§1)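 Human transcription factors fused to GST were expressed in yeast, captured on glutathione beads, given DNA barcodes and pooled with a GST-only negative control. Pools were incubated with 200 nmole of a 16-mer random double-stranded DNA library in Tris/NaCl/DTT/glycerol buffer at room temperature for 30 min. They were then washed, crosslinked with 0.1% formaldehyde, proximity-ligated (BsaI/T4 ligase, 1 h, 37 °C), PCR-amplified and sequenced on an Illumina NextSeq500. Binding signal is each 6-mer's read frequency for a factor divided by its frequency for the GST control.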
# ELK1 = molecular target: T2, ELK1 (Homo sapiens, UniProt P19419 1-428); conditions: protein: recombinant; tags: N-terminal GST; dsDNA, one strand shown
# T2 sequence: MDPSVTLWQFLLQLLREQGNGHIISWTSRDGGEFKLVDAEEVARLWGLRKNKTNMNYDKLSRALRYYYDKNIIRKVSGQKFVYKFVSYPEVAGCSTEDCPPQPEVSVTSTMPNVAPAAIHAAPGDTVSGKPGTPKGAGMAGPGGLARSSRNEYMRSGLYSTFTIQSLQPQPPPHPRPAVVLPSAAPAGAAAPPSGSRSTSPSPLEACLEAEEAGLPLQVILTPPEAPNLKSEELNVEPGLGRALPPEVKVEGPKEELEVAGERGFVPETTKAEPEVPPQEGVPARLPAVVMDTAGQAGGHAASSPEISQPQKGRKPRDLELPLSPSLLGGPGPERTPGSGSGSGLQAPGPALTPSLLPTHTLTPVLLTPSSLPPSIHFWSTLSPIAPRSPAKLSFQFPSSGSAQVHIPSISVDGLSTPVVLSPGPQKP
# Summary of the method: as §1
# GABPA = molecular target: T3, GABPA (Homo sapiens, UniProt Q06546 1-454); conditions: protein: recombinant; tags: N-terminal GST; dsDNA, one strand shown
# T3 sequence: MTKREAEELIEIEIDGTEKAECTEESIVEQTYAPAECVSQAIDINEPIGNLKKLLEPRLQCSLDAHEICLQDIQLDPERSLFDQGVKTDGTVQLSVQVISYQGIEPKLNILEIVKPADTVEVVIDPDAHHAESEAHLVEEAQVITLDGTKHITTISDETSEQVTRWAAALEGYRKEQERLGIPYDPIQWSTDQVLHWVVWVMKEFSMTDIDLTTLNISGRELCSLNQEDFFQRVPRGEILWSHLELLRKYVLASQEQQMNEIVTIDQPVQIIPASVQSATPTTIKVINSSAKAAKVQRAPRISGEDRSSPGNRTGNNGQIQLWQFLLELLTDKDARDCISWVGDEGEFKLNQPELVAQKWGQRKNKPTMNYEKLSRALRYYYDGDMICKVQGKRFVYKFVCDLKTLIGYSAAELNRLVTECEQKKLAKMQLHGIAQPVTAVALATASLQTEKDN
# Summary of the method: as §1
# ERG = molecular target: T4, ERG (Homo sapiens, UniProt P11308 1-479); conditions: protein: recombinant; tags: N-terminal GST; dsDNA, one strand shown
# T4 sequence: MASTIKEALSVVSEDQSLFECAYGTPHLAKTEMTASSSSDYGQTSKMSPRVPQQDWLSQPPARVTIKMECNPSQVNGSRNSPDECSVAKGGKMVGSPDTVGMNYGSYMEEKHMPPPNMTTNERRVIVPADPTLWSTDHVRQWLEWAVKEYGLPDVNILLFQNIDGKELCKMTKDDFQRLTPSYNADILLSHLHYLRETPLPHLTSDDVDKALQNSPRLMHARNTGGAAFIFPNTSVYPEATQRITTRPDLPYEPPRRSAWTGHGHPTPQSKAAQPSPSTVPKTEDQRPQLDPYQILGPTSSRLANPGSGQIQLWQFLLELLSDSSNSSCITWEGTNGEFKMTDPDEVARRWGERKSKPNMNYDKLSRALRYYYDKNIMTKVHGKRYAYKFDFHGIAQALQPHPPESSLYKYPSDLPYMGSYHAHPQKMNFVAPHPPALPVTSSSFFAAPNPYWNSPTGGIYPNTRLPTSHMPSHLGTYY
# Summary of the method: as §1
# ELF1 = ELF1 (Homo sapiens, UniProt P32519 1-619); conditions: protein: recombinant; tags: N-terminal GST; dsDNA, one strand shown
# Chain of ELF1 (P32519 whole entry): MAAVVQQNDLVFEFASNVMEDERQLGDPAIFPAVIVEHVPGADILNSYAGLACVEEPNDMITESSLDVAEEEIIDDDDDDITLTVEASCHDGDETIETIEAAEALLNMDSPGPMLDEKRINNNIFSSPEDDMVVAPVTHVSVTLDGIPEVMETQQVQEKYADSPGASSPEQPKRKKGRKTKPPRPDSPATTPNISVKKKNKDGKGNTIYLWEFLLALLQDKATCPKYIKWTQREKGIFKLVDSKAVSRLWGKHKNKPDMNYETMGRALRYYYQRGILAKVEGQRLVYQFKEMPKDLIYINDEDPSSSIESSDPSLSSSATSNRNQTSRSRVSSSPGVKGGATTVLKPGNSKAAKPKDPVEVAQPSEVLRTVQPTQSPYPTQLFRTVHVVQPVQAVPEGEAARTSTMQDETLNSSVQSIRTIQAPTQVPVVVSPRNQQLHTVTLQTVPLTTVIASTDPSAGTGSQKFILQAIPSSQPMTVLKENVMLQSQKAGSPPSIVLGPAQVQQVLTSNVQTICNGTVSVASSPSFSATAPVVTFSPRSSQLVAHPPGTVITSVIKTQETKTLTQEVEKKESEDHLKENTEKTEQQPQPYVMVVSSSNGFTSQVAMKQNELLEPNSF
# Summary of the method: as §1
# EHF = molecular target: T5, EHF (Homo sapiens, UniProt Q9NZC4 1-300); conditions: protein: recombinant; tags: N-terminal GST; dsDNA, one strand shown
# T5 sequence: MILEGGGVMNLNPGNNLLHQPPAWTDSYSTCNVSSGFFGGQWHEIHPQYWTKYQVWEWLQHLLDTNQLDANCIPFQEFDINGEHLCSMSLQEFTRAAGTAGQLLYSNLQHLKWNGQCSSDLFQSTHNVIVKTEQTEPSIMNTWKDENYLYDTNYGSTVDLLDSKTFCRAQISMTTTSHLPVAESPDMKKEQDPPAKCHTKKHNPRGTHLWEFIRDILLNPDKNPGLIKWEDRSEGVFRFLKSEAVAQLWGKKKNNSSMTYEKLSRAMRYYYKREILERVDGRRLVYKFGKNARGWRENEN
# Summary of the method: as §1
# SPI1 = SPI1 (Homo sapiens, UniProt P17947 1-270); conditions: protein: recombinant; tags: N-terminal GST; dsDNA, one strand shown
# Summary of the method: as §1
# SPIB = SPIB (Homo sapiens, UniProt Q01892 1-262); conditions: protein: recombinant; tags: N-terminal GST; dsDNA, one strand shown
# Chain of SPIB (Q01892 whole entry): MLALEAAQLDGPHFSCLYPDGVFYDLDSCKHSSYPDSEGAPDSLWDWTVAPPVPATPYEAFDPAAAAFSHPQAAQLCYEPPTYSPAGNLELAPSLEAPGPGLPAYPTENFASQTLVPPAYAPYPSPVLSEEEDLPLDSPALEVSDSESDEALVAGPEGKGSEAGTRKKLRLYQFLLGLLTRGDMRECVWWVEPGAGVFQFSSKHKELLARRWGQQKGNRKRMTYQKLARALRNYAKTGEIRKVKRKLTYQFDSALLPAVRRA
# Summary of the method: as §1
# ELK3 = molecular target: T6, ELK3 (Homo sapiens, UniProt P41970 1-407); conditions: protein: recombinant; tags: N-terminal GST; dsDNA, one strand shown
# T6 sequence: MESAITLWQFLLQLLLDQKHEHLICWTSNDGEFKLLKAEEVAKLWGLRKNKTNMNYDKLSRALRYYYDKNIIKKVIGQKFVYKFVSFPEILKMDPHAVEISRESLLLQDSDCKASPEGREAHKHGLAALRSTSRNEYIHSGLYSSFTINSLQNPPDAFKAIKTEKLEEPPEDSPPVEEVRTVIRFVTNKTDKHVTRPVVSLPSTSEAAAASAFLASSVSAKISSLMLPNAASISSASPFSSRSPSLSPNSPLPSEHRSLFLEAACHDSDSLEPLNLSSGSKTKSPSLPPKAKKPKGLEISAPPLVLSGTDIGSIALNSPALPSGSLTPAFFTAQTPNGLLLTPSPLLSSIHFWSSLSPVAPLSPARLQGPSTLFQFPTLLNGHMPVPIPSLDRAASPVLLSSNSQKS
# Summary of the method: as §1
# FEV = molecular target: T7, FEV (Homo sapiens, UniProt Q99581 1-238); conditions: protein: recombinant; tags: N-terminal GST; dsDNA, one strand shown
# T7 sequence: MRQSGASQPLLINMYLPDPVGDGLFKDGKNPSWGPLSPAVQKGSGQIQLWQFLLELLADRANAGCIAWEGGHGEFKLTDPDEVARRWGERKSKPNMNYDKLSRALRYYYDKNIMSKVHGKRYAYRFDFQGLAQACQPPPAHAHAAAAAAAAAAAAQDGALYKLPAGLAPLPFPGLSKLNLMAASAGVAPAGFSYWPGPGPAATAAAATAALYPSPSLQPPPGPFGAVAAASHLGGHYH
# Summary of the method: as §1
# ETV5 = ETV5 (Homo sapiens, UniProt P41161 1-510); conditions: protein: recombinant; tags: N-terminal GST; dsDNA, one strand shown
# Chain of ETV5 (P41161 whole entry): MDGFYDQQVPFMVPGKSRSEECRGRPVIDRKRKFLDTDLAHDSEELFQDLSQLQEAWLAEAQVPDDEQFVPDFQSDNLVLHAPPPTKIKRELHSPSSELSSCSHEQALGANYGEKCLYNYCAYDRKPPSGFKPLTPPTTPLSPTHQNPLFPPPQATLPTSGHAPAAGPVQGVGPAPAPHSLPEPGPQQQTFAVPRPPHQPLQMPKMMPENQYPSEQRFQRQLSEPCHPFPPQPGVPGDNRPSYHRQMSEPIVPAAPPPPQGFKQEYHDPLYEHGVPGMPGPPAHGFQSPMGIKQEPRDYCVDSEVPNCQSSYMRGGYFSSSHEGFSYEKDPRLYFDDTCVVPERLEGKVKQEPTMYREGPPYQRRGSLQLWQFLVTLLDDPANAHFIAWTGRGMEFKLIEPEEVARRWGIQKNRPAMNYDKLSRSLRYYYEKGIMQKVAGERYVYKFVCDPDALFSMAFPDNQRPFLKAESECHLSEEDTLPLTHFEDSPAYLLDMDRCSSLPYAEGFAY
# Summary of the method: as §1
# HSF1 = HSF1 (Homo sapiens, UniProt Q00613 1-529); conditions: protein: recombinant; tags: N-terminal GST; chain copies: 3; dsDNA, one strand shown
# Chain of HSF1 (Q00613 whole entry): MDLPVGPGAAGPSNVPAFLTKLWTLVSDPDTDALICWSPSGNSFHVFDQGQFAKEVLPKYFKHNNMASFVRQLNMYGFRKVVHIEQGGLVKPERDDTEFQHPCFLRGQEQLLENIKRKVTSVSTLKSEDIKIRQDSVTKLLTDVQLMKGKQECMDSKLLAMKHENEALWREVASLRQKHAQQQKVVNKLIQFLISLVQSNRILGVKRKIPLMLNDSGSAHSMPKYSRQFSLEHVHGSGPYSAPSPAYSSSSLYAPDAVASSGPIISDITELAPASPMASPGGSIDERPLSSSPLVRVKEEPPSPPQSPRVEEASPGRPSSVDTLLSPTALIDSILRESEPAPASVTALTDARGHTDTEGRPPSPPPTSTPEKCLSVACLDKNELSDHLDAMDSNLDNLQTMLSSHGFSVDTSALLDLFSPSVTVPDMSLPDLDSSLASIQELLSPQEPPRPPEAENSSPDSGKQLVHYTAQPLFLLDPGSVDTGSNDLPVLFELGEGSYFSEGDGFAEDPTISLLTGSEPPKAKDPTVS
# Summary of the method: as §1
# SPIC = molecular target: T8, SPIC (Homo sapiens, UniProt Q8N5J4 1-248); conditions: protein: recombinant; tags: N-terminal GST; dsDNA, one strand shown
# T8 sequence: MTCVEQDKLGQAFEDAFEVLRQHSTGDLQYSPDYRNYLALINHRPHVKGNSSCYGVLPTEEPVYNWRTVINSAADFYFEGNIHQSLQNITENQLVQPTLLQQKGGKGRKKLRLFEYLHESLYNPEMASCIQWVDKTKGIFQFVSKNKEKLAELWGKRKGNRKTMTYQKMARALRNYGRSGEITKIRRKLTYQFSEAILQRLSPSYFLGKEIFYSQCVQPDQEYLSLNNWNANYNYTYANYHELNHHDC
# Summary of the method: as §1
# ELF4 = ELF4 (Homo sapiens, UniProt Q99607 1-663); conditions: protein: recombinant; tags: N-terminal GST; dsDNA, one strand shown
# Chain of ELF4 (Q99607 whole entry): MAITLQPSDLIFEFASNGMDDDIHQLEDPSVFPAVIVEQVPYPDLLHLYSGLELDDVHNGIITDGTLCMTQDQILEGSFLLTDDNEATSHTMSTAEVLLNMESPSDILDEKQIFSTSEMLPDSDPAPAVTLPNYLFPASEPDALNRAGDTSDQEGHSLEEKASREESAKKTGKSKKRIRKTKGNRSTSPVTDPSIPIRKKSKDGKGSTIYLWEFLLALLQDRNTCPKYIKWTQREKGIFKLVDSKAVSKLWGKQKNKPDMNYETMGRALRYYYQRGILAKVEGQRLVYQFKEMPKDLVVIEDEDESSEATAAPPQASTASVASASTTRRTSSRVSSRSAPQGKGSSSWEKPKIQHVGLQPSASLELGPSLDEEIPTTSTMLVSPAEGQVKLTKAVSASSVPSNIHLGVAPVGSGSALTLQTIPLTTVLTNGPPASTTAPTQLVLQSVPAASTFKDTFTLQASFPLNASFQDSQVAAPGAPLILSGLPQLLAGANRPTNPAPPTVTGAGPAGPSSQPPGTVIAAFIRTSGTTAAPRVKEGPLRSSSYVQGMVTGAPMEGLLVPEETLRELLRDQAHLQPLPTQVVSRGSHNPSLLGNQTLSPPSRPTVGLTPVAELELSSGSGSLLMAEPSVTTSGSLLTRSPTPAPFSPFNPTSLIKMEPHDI
# Summary of the method: as §1
# ELK4 = molecular target: T9, ELK4 (Homo sapiens, UniProt P28324-2 1-405); conditions: protein: recombinant; tags: N-terminal GST; dsDNA, one strand shown
# T9 sequence: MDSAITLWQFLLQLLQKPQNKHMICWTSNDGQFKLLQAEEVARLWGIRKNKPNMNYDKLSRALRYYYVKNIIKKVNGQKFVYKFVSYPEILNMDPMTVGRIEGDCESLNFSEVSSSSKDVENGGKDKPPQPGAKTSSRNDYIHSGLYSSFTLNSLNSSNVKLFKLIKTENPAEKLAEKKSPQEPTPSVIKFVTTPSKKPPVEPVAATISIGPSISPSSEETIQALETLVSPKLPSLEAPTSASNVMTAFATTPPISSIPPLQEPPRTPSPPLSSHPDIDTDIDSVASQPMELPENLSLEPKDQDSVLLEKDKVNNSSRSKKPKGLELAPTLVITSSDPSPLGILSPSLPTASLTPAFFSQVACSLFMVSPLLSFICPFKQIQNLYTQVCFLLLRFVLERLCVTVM
# Summary of the method: as §1
# ETV2 = molecular target: T10, ETV2 (Homo sapiens, UniProt O00321 1-342); conditions: protein: recombinant; tags: N-terminal GST; dsDNA, one strand shown
# T10 sequence: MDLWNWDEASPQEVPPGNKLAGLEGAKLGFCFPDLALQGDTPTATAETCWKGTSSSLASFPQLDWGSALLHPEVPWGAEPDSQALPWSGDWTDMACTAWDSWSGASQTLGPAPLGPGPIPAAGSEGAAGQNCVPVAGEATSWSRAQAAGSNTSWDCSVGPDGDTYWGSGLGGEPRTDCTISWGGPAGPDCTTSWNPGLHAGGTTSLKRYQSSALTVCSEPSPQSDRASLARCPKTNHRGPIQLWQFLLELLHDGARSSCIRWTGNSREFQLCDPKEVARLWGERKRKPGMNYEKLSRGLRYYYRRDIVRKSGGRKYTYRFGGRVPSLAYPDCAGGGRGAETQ
# Summary of the method: as §1
# ELF3 = molecular target: T11, ELF3 (Homo sapiens, UniProt P78545 1-371); conditions: protein: recombinant; tags: N-terminal GST; dsDNA, one strand shown
# T11 sequence: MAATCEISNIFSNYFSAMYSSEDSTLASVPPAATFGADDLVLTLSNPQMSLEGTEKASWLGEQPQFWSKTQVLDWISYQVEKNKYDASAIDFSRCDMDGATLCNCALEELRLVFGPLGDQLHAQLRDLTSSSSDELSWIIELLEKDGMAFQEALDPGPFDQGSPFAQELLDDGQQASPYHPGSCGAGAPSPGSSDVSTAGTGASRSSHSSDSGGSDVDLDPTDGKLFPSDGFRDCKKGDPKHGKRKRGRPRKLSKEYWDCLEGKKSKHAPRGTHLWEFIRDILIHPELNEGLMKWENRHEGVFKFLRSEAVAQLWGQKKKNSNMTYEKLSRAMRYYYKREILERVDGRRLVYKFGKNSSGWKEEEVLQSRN
# Summary of the method: as §1
# CRX = CRX (Homo sapiens, UniProt O43186 1-299); conditions: protein: recombinant; tags: N-terminal GST; dsDNA, one strand shown
# Chain of CRX (O43186 whole entry): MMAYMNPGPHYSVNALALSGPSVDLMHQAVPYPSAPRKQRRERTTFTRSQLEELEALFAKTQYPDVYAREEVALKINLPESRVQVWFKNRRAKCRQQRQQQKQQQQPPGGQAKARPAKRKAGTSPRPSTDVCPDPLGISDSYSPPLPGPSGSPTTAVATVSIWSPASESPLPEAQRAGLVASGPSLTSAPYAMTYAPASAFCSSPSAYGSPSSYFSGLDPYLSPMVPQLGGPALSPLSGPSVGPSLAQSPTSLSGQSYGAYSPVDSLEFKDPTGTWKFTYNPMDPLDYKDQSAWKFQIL
# Summary of the method: as §1
# ETV1 = ETV1 (Homo sapiens, UniProt P50549 1-477); conditions: protein: recombinant; tags: N-terminal GST; dsDNA, one strand shown
# Chain of ETV1 (P50549 whole entry): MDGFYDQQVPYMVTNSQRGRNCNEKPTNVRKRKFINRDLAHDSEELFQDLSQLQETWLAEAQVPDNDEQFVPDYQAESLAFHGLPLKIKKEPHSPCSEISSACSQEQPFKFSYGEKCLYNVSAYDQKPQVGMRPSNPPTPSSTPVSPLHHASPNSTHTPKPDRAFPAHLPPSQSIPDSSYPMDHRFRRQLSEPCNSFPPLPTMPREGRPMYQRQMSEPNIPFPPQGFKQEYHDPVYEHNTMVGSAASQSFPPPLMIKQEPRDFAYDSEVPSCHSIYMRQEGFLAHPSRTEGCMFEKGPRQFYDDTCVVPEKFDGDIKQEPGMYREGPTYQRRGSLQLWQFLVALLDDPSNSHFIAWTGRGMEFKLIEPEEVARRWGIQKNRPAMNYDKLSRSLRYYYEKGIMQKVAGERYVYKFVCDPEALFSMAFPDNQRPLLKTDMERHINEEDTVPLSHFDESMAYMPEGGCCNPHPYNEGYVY
# Summary of the method: as §1
sequence,measurement,setting,value
TCATAT,binding signal,FLI1,"1.21 fold enrichment (6-mer frequency, TF over GST control)"
same,binding signal,ELK1,"1.2 fold enrichment (6-mer frequency, TF over GST control)"
same,binding signal,GABPA,"1.26 fold enrichment (6-mer frequency, TF over GST control)"
same,binding signal,ERG,"1.2 fold enrichment (6-mer frequency, TF over GST control)"
same,binding signal,ELF1,"1.29 fold enrichment (6-mer frequency, TF over GST control)"
same,binding signal,EHF,"1.24 fold enrichment (6-mer frequency, TF over GST control)"
same,binding signal,SPI1,"1.18 fold enrichment (6-mer frequency, TF over GST control)"
same,binding signal,SPIB,"1.4 fold enrichment (6-mer frequency, TF over GST control)"
same,binding signal,ELK3,"1.17 fold enrichment (6-mer frequency, TF over GST control)"
same,binding signal,FEV,"1.24 fold enrichment (6-mer frequency, TF over GST control)"
same,binding signal,ETV5,"1.23 fold enrichment (6-mer frequency, TF over GST control)"
same,binding signal,HSF1,"1.15 fold enrichment (6-mer frequency, TF over GST control)"
same,binding signal,SPIC,"1.13 fold enrichment (6-mer frequency, TF over GST control)"
same,binding signal,ELF4,"1.28 fold enrichment (6-mer frequency, TF over GST control)"
same,binding signal,ELK4,"1.23 fold enrichment (6-mer frequency, TF over GST control)"
same,binding signal,ETV2,"1.29 fold enrichment (6-mer frequency, TF over GST control)"
same,binding signal,ELF3,"1.23 fold enrichment (6-mer frequency, TF over GST control)"
same,binding signal,CRX,"1.22 fold enrichment (6-mer frequency, TF over GST control)"
same,binding signal,ETV1,"1.35 fold enrichment (6-mer frequency, TF over GST control)"
